# According to ChEMBL document CHEMBL3988442, “University of Dundee, Small-Polar-MMV Screening Library” (2021):
# The whole screen tested about 66,000 compounds, of which about 960 (1.5%) showed an effect of 50% or more. Only a selection was taken, and strong results are over-represented in it overall.
# Test system: Trypanosoma brucei
# Assay: Trypanosoma brucei 72 hour study
# Format: functional, organism-based
# Design: scale not given: in the data most compounds retested in dose-response had high values
smiles,measurement,setting,value
Cn1cc(N2Cc3nc(N4CCOCC4)ncc3C2=O)cn1,Percent Effect,"30.3 µM, […]",-24.66%
Cc1cc(C)n(-c2ccc(CNCc3ccc(OC(C)C)cc3)cn2)n1,Percent Effect,"30 µM, 30.03 µM",-15.45%
CNC(=O)COc1ccc(CNCc2ccc(F)cc2F)cc1,Percent Effect,"30 µM, 30.03 µM",4.908%
Cc1cc(C)n(-c2ccc(CNCc3ccc(C)o3)cn2)n1,Percent Effect,"30.3 µM, […]",8.783%
COc1ccc(C)cc1CNCc1ccc(-n2nc(C)cc2C)nc1,Percent Effect,"30 µM, 30.03 µM",-31.15%
Cc1ccc(CNCc2ccc(-n3nc(C)cc3C)nc2)cc1,Percent Effect,"30 µM, 30.03 µM",-12.87%
Cc1cc(C)n(-c2ccc(CNCc3cccc(C#N)c3)cn2)n1,Percent Effect,"30.3 µM, […]",62.16%
COc1cc(CNCc2ccc(-n3nc(C)cc3C)nc2)cc(OC)c1,Percent Effect,"30.3 µM, […]",5.745%
Cc1cc(C)n(-c2ccc(CNCc3ccc(F)c(F)c3)cn2)n1,Percent Effect,"30.3 µM, […]",53.31%
Cc1cc(C)n(-c2ccc(CNCc3ccc(F)cc3F)cn2)n1,Percent Effect,"30.3 µM, […]",61.76%
CCn1cc(-c2c(C)c(C3CCOC(C)(C)C3)nc(N)c2C#N)cn1 (configuration not stated),Percent Effect,"30 µM, 30.03 µM",-13.96%
Cc1ccc(C(=O)N2CCC3(CC2)CCN(Cc2ccccn2)C3=O)o1.O=C(O)C(F)(F)F,Percent Effect,"30 µM, 30.03 µM",-16.24%
CCOCC(=O)N1CCOCC2(CCN(c3ncccn3)C2)C1.O=C(O)C(F)(F)F (configuration not stated),Percent Effect,"30.3 µM, […]",-43.52%
Cc1cc(NC(=O)N(CCO)Cc2ccsc2)no1,Percent Effect,"30.3 µM, […]",3.821%
Cc1nc(CN2CC[C@@H]3O[C@@H](C(=O)N4CCOCC4)C[C@@H]32)cs1.O=C(O)C(F)(F)F,Percent Effect,"30.3 µM, […]",-22.53%
CN(CCOc1cccc(S(C)(=O)=O)c1)c1ccccc1,Percent Effect,"30 µM, 30.03 µM",-2.31%
CCCOc1ccccc1CCCNc1ncnc2oc(C)nc12,Percent Effect,"30.3 µM, […]",99.92%
CCC(CNc1ncnc2oc(C)nc12)Cc1ccccc1 (configuration not stated),Percent Effect,"30.3 µM, […]",10.79%
CCCOc1ccc(Cl)cc1CNc1ncnc2oc(C)nc12,Percent Effect,"30.3 µM, […]",18.57%
CC(=O)N1CCN(Cc2ccsc2)CC2(CC(=O)N(C)C2)C1.O=C(O)C(F)(F)F (configuration not stated),Percent Effect,"30.3 µM, […]",-65.69%
O=C(c1cc(Cl)c[nH]c1=O)N1C[C@@H]2CC[C@H](C1)N(Cc1ccccc1)C2,Percent Effect,"30 µM, 30.03 µM",-61.83%
CC(=O)N1N=C(COc2ccc(Cl)cc2)OC1c1ccccc1 (configuration not stated),Percent Effect,"30 µM, 30.03 µM",-14.14%
CC(C)c1cc(NC(=O)c2ccc(NC3CC3)nc2)[nH]n1,Percent Effect,"30 µM, 30.03 µM",40.22%
CC(C)c1cc(NC(=O)c2ccc(C(=O)NC(C)(C)C)cc2)[nH]n1,Percent Effect,"30 µM, 30.03 µM",33.13%
Cc1ccc(C(=O)Nc2cc(C(C)C)n[nH]2)cn1,Percent Effect,"30 µM, 30.03 µM",54.96%
Cc1ccc(CC(=O)NCC(O)c2cc(Cl)cc(Cl)c2)cn1 (configuration not stated),Percent Effect,"30 µM, 30.03 µM",-24.81%
Cc1ccc(CC(=O)Nc2cc(C(C)C)n[nH]2)cn1,Percent Effect,"30.3 µM, […]",101.5%
same,Percent Effect,"10 mM, 10 mM as filed; unlikely as a test dose",101.9%
CC(C)c1cc(NC(=O)c2ccc([S+]([O-])C(C)C)cc2)[nH]n1 (configuration not stated),Percent Effect,"30.3 µM, […]",80.42%
same,Percent Effect,"10 mM, 10 mM as filed; unlikely as a test dose",77.43%
CC(C)c1cc(NC(=O)Cn2cnc3ccccc3c2=O)[nH]n1,Percent Effect,"30 µM, 30.03 µM",1.416%
CC(C)c1cc(NC(=O)c2ccncc2)[nH]n1,Percent Effect,"30.3 µM, […]",16.87%
same,Percent Effect,"10 mM, 10 mM as filed; unlikely as a test dose",-12.06%
CC(C)c1cc(NC(=O)c2cccnc2)[nH]n1,Percent Effect,"30.3 µM, […]",11.06%
same,Percent Effect,"10 mM, 10 mM as filed; unlikely as a test dose",-25.28%
NCc1cnn(-c2ccccc2C(=O)NCc2ccccn2)c1,Percent Effect,"30.3 µM, […]",5.478%
O=C(O)C(F)(F)F.O=C1CC2(CCN(Cc3ccco3)C2)CN1c1ccc2c(c1)OCO2 (configuration not stated),Percent Effect,"30 µM, 30.03 µM",43.65%
CN(C)C(=O)CN1C(=O)CCC12CCN(Cc1cccn1C)CC2.O=C(O)C(F)(F)F,Percent Effect,"30.3 µM, […]",-2.653%
COc1ccc([C@@H]2CN(C(=O)CCC(F)(F)F)C[C@H]2NC(C)=O)cc1,Percent Effect,"30 µM, 30.03 µM",98.96%
COc1ccc([C@@H]2CN(C(=O)CS(C)(=O)=O)C[C@H]2NC(C)=O)cc1,Percent Effect,"30 µM, 30.03 µM",-86.91%
CCOCC(=O)N1C[C@@H](NC(C)=O)[C@H](c2ccc(OC)cc2)C1,Percent Effect,"30 µM, 30.03 µM",-1.358%
COc1cccc(CN2CCCC3(CCN(C(=O)c4ccco4)C3)C2)c1 (configuration not stated),Percent Effect,"30.3 µM, […]",7.427%
Cc1cc(C)n(C2CN(CC(=O)N(C)Cc3ccsc3)C2)n1,Percent Effect,"30 µM, 30.03 µM",62.05%
COc1cccc(CN(C)C(=O)CN2CC(n3nc(C)cc3C)C2)c1,Percent Effect,"30 µM, 30.03 µM",1.154%
Cc1cc(C)n(C2CN(CC(=O)N(C)Cc3cnn(C)c3)C2)n1,Percent Effect,"30 µM, 30.03 µM",17.09%
O=C(O)C(F)(F)F.O=C([C@H]1C[C@H]2OCC[C@H]2N(Cc2ccc(F)cc2)C1)N1CCCCO1,Percent Effect,"30.3 µM, […]",-288.9%
Cc1ccc(CNCc2nccn2C)c(OC(C)(C)C)c1,Percent Effect,"30 µM, 30.03 µM",-9.651%
Cc1ccc(CNC(=O)NCc2nccn2C)c(OC(C)(C)C)c1,Percent Effect,"30 µM, 30.03 µM",-10.65%
CCn1ccnc1CNCc1ccc(C)cc1OC(C)(C)C,Percent Effect,"30 µM, 30.03 µM",59.89%
Cl.c1nc(N2CCOCC2)ncc1-c1cncn1CCCN1CCCCC1,Percent Effect,"30.3 µM, […]",-26.24%
CCn1cc(NC(=O)NCC(O)COc2ccccc2)cn1 (configuration not stated),Percent Effect,10 µM,2.207%
COc1ccc(CN2CCc3nc(C4CCCCN4C)ncc3C2)cc1 (configuration not stated),Percent Effect,"30 µM, 30.03 µM",-5.648%
CN1CCCCC1c1ncc2c(n1)CCN(CCCc1ccccc1)C2 (configuration not stated),Percent Effect,"30.3 µM, […]",98.5%
CN1CCCCC1c1ncc2c(n1)CCN(Cc1ccc(Cl)c(F)c1)C2 (configuration not stated),Percent Effect,"30.3 µM, […]",88.41%
CN1CCCCC1c1ncc2c(n1)CCN(Cc1ccccc1Cl)C2 (configuration not stated),Percent Effect,"30 µM, 30.03 µM",-6.551%
CN1CCCCC1c1ncc2c(n1)CCN(Cc1ccc(F)cc1)C2 (configuration not stated),Percent Effect,"30.3 µM, […]",42.96%
Cc1ncc2c(n1)CN(CCCc1ccccc1)CC2,Percent Effect,"30.3 µM, […]",13.17%
same,Percent Effect,"10 mM, 10 mM as filed; unlikely as a test dose",-28.02%
O=C(C1CCOCC1)N1C[C@H]2CCC[C@@]2(COc2ccccn2)C1.O=C(O)C(F)(F)F,Percent Effect,"30 µM, 30.03 µM",15.32%
Cl.Cn1nc(C2CCCN(Cc3cc(F)cc(F)c3)C2)c2nccnc21 (configuration not stated),Percent Effect,"30.3 µM, […]",30.77%
CNC(=O)[C@@H]1C[C@@H](N)CN1C1CCN(Cc2ccccn2)CC1,Percent Effect,"30.3 µM, […]",-17.78%
CNC(=O)[C@@H]1C[C@@H](N)CN1C1CCN(c2ccccc2F)CC1,Percent Effect,"30.3 µM, […]",11.28%
CCNC(=O)[C@@H]1C[C@H](N)CN1C1CCN(c2ccccc2OC)CC1,Percent Effect,"30.3 µM, […]",99.36%
O=C(NCCCn1nc2ccccn2c1=O)Nc1ccccc1,Percent Effect,"30.3 µM, […]",-36.69%
Cc1ccc(-n2c(C)nnc2SCC(O)COCc2ccco2)cc1 (configuration not stated),Percent Effect,"30.3 µM, […]",100%
OC(COCc1ccco1)CSc1nnc2ccccn12 (configuration not stated),Percent Effect,"30.3 µM, […]",-18.97%
OC(COCc1ccco1)CN1CCC(Cn2cccn2)CC1 (configuration not stated),Percent Effect,"30 µM, 30.03 µM",-22.56%
